In the supplement of paper PMC6992640:

How the values were obtained:
[1] = test system: HCI01 (cells of a triple-negative basal-like breast cancer xenograft); experiment: cell viability of combination (% of vehicle); higher = less cytotoxic; settings: 1 µM; 72 h; partner dose: 10 nM
Method: (§1)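 PDX cells were treated for 72 h with each drug at 1 µM plus afatinib (10 nM; 1 µM for WHIM30). Luciferase viability is expressed as percent of vehicle.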

[2] = test system: WHIM2 (cells of a triple-negative basal-like breast cancer xenograft); experiment: as above; settings: 1 µM; 72 h; partner dose: 10 nM
Method: as §1

| SMILES | cell viability of combination [1] | cell viability of combination [2] |
| --- | --- | --- |
| CCc1oc2ccccc2c1C(=O)c1cc(Br)c(O)c(Br)c1 [Benzbromarone] + CN(C)C/C=C/C(=O)Nc1cc2c(Nc3ccc(F)c(Cl)c3)ncnc2cc1O[C@H]1CCOC1 [Afatinib] | 56.3 | 48 |
| Clc1ccc(C(Cn2ccnc2)OCc2c(Cl)cccc2Cl)c(Cl)c1.O=[N+]([O-])O (configuration not stated) [Isoconazole nitrate] + CN(C)C/C=C/C(=O)Nc1cc2c(Nc3ccc(F)c(Cl)c3)ncnc2cc1O[C@H]1CCOC1 [Afatinib] | 63.8 | 52.1 |
| CO[C@H]1C[C@@H]2CC[C@@H](C)[C@@](O)(O2)C(=O)C(=O)N2CCCC[C@H]2C(=O)O[C@H]([C@H](C)C[C@@H]2CC[C@@H](OC(=O)C(C)(CO)CO)[C@H](OC)C2)CC(=O)[C@H](C)/C=C(\C)[C@@H](O)[C@@H](OC)C(=O)[C@H](C)C[C@H](C)/C=C/C=C/C=C/1C [Temsirolimus] + CN(C)C/C=C/C(=O)Nc1cc2c(Nc3ccc(F)c(Cl)c3)ncnc2cc1O[C@H]1CCOC1 [Afatinib] | 45.9 | 44 |
| COc1cc(C(=O)NS(=O)(=O)c2ccccc2C)ccc1Cc1cn(C)c2ccc(NC(=O)OC3CCCC3)cc12 [Zafirlukast] + CN(C)C/C=C/C(=O)Nc1cc2c(Nc3ccc(F)c(Cl)c3)ncnc2cc1O[C@H]1CCOC1 [Afatinib] | 61.4 | 52.2 |
| COc1cc(C(=O)O)ccc1NC(=O)C1NC(CC(C)(C)C)C(C#N)(c2ccc(Cl)cc2F)C1c1cccc(Cl)c1F (configuration not stated) + CN(C)C/C=C/C(=O)Nc1cc2c(Nc3ccc(F)c(Cl)c3)ncnc2cc1O[C@H]1CCOC1 [Afatinib] | 49.1 | 44.7 |
| COC(=O)NC(C(=O)N1CCCC1c1ncc(-c2ccc(-c3ccc(-c4cnc(C5CCCN5C(=O)C(NC(=O)OC)C(C)C)[nH]4)cc3)cc2)[nH]1)C(C)C (configuration not stated) + CN(C)C/C=C/C(=O)Nc1cc2c(Nc3ccc(F)c(Cl)c3)ncnc2cc1O[C@H]1CCOC1 [Afatinib] | 48.3 | 46.3 |
| Cc1nc(NC(=O)N2CCCC2C(N)=O)sc1-c1ccnc(C(C)(C)C(F)(F)F)c1 (configuration not stated) + CN(C)C/C=C/C(=O)Nc1cc2c(Nc3ccc(F)c(Cl)c3)ncnc2cc1O[C@H]1CCOC1 [Afatinib] | 46.9 | 37.9 |
| CCc1c(Cl)c(O)c(Cl)c(O)c1C(=O)OC1C(C)OC(OCC2=CC=CCC(O)C(C)=CC(CC)C(OC3OC(C)(C)C(OC(=O)C(C)C)C(O)C3O)C(C)=CC(C)=CCC(C(C)O)OC2=O)C(OC)C1O (configuration not stated) [Fidaxomicin] + CN(C)C/C=C/C(=O)Nc1cc2c(Nc3ccc(F)c(Cl)c3)ncnc2cc1O[C@H]1CCOC1 [Afatinib] | 56.2 | 51.9 |
| Cl.Nc1ccn(C2OC(CO)C(O)C2O)c(=O)n1 (configuration not stated) [Cytarabine hydrochloride] + CN(C)C/C=C/C(=O)Nc1cc2c(Nc3ccc(F)c(Cl)c3)ncnc2cc1O[C@H]1CCOC1 [Afatinib] | 46.6 | 40.3 |
| CC(C)(C)Cn1c(N)nc2ccc(-c3[nH]c(C(C)(C)C)nc3-c3ccc(F)cc3)nc21.CS(=O)(=O)O.CS(=O)(=O)O + CN(C)C/C=C/C(=O)Nc1cc2c(Nc3ccc(F)c(Cl)c3)ncnc2cc1O[C@H]1CCOC1 [Afatinib] | 35.9 | 35.4 |
| Nc1c(CC(=O)[O-])cccc1C(=O)c1ccccc1.O.[Na+] [Amfenac Sodium Monohydrate] + CN(C)C/C=C/C(=O)Nc1cc2c(Nc3ccc(F)c(Cl)c3)ncnc2cc1O[C@H]1CCOC1 [Afatinib] | 54.7 | 47.6 |
| Clc1ccc(CSC(Cn2ccnc2)c2ccc(Cl)cc2Cl)cc1.O=[N+]([O-])O (configuration not stated) [Sulconazole Nitrate] + CN(C)C/C=C/C(=O)Nc1cc2c(Nc3ccc(F)c(Cl)c3)ncnc2cc1O[C@H]1CCOC1 [Afatinib] | 62.8 | 49.5 |
| Cc1cc(-n2c(=O)[nH]c(=O)n(C)c2=O)ccc1Oc1ccc(SC(F)(F)F)cc1 [Toltrazuril] + CN(C)C/C=C/C(=O)Nc1cc2c(Nc3ccc(F)c(Cl)c3)ncnc2cc1O[C@H]1CCOC1 [Afatinib] | 58.1 | 48.4 |
| Cl.Fc1ccc(C2CCNCC2COc2ccc3c(c2)OCO3)cc1 (configuration not stated) [Paroxetine HCl] + CN(C)C/C=C/C(=O)Nc1cc2c(Nc3ccc(F)c(Cl)c3)ncnc2cc1O[C@H]1CCOC1 [Afatinib] | 52.3 | 49.6 |
| CC(C)C[C@H](NC(=O)[C@H](Cc1ccccc1)NC(=O)c1cnccn1)B(O)O [Bortezomib] + CN(C)C/C=C/C(=O)Nc1cc2c(Nc3ccc(F)c(Cl)c3)ncnc2cc1O[C@H]1CCOC1 [Afatinib] | 22.5 | 14.4 |
| Cc1cc(Nc2ncc(Cl)c(Nc3ccccc3S(=O)(=O)C(C)C)n2)c(OC(C)C)cc1C1CCNCC1 + CN(C)C/C=C/C(=O)Nc1cc2c(Nc3ccc(F)c(Cl)c3)ncnc2cc1O[C@H]1CCOC1 [Afatinib] | 44.4 | 36.7 |
| Clc1ccc(COC(Cn2ccnc2)c2ccc(Cl)cc2Cl)cc1.O=[N+]([O-])O (configuration not stated) [Econazole nitrate] + CN(C)C/C=C/C(=O)Nc1cc2c(Nc3ccc(F)c(Cl)c3)ncnc2cc1O[C@H]1CCOC1 [Afatinib] | 55.8 | 55.8 |
| CC(NCCCc1cccc(C(F)(F)F)c1)c1cccc2ccccc12 (configuration not stated) [Cinacalcet] + CN(C)C/C=C/C(=O)Nc1cc2c(Nc3ccc(F)c(Cl)c3)ncnc2cc1O[C@H]1CCOC1 [Afatinib] | 51.6 | 46.1 |
| COc1cc2c(Oc3ccc4[nH]c(C)cc4c3F)ncnc2cc1OCCCN1CCCC1 [Cediranib (AZD217)] + CN(C)C/C=C/C(=O)Nc1cc2c(Nc3ccc(F)c(Cl)c3)ncnc2cc1O[C@H]1CCOC1 [Afatinib] | 47.5 | 31.6 |
| C#Cc1cccc(Nc2ncnc3cc(OCCOC)c(OCCOC)cc23)c1 [Erlotinib] + CN(C)C/C=C/C(=O)Nc1cc2c(Nc3ccc(F)c(Cl)c3)ncnc2cc1O[C@H]1CCOC1 [Afatinib] | 41.1 | 42 |
| CC(O)C(=O)O.CC(O)C(=O)O.CN1CCN(c2ccc3c(c2)NC(=C2C(=O)N=c4cccc(F)c4=C2N)N3)CC1 [Dovitinib Dilactic acid] + CN(C)C/C=C/C(=O)Nc1cc2c(Nc3ccc(F)c(Cl)c3)ncnc2cc1O[C@H]1CCOC1 [Afatinib] | 42.3 | 30.4 |
| CNC1CCC(c2ccc(Cl)c(Cl)c2)c2ccccc21.Cl (configuration not stated) [Sertraline HCl] + CN(C)C/C=C/C(=O)Nc1cc2c(Nc3ccc(F)c(Cl)c3)ncnc2cc1O[C@H]1CCOC1 [Afatinib] | 53.4 | 49.2 |
| CN(C)c1ccc(O)c2c1CC1CC3C(N(C)C)C(=O)C(C(N)=O)=C(O)C3(O)C(=O)C1=C2O.Cl (configuration not stated) [Minocycline HCl] + CN(C)C/C=C/C(=O)Nc1cc2c(Nc3ccc(F)c(Cl)c3)ncnc2cc1O[C@H]1CCOC1 [Afatinib] | 66.6 | 49.9 |
| CC(C)(C)c1ccc(C(O)CCCN2CCC(C(O)(c3ccccc3)c3ccccc3)CC2)cc1 (configuration not stated) [Terfenadine] + CN(C)C/C=C/C(=O)Nc1cc2c(Nc3ccc(F)c(Cl)c3)ncnc2cc1O[C@H]1CCOC1 [Afatinib] | 52.8 | 51.1 |
| CC(C)CC(NC(=O)CNC(=O)c1cc(Cl)ccc1Cl)B(O)O (configuration not stated) + CN(C)C/C=C/C(=O)Nc1cc2c(Nc3ccc(F)c(Cl)c3)ncnc2cc1O[C@H]1CCOC1 [Afatinib] | 37 | 94.3 |
| Cc1c(C(=O)NN2CCCCC2)nn(-c2ccc(Cl)cc2Cl)c1-c1ccc(Cl)cc1 [Rimonabant] + CN(C)C/C=C/C(=O)Nc1cc2c(Nc3ccc(F)c(Cl)c3)ncnc2cc1O[C@H]1CCOC1 [Afatinib] | 56.7 | 48.4 |
